In PubChem BioAssay (EPA / NIEHS):
Active and inactive are the calls of the source. How the source made its calls: active means hit-call score of the fitted dose curve at least 0.9, where 1 is the maximum; inactive means score below 0.9.

How the values were obtained:
[1] = ATG_PXRE_CIS: Attagene CIS-FACTORIAL HepG2 Assay for human Pregnane X Receptor Element (PXRE) (AID 2282957); settings: HepG2 Attagene CIS-FACTORIAL PXRE reporter, mRNA; actives raise or lower the signal
Summary of the method: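 After a 24 h chemical incubation, total RNA from transfected HepG2 cells was reverse-transcribed and reporter cDNA amplified, FAM-labeled, HpaI-digested and sized by capillary electrophoresis. DMSO served as baseline for bidirectional curve fitting.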

[2] = ATG_PPRE_CIS: Attagene CIS-FACTORIAL HepG2 Assay for human Peroxisome Proliferator-activated Response Element (PPRE) (AID 2282958); settings: HepG2 PPRE cis-element reporter, Attagene transcription factor profiling; actives raise or lower the signal
Summary of the method: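 HepG2, transient MRTU transfection (cis promoter elements, endogenous TFs). 24 h dosing. RNA → oligo(dT) RT → PCR → 6-FAM primer extension → HpaI digest → CE. Bidirectional fit vs DMSO.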

[3] = ATG_RORE_CIS: Attagene CIS-FACTORIAL HepG2 Assay for human RAR-related Orphan Receptor Element (RORE) (AID 2282959); settings: HepG2 Attagene cis-factorial RORE reporter, mRNA; actives raise or lower the signal
Summary of the method: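 Transient MRTU transfection of human HepG2 liver cells (FuGene 6); 24 h compound exposure; TriZol RNA, oligo(dT) RT, PCR, FAM labeling, HpaI cut, CE fragment analysis. DMSO = negative control/baseline.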

[4] = ATG_Sox_CIS: Attagene CIS-FACTORIAL HepG2 Assay for human SRY-box transcription factor (SOX) (AID 2282960); settings: HepG2 Attagene cis-factorial SOX reporter, mRNA; actives raise or lower the signal
Summary of the method: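 Endogenous factor activity in human liver HepG2 cells carrying transfected cis-regulated reporter units. RNA taken 24 h post-dose, reverse-transcribed, PCR-amplified and sized by capillary electrophoresis. Gain or loss of signal fitted relative to DMSO.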

[5] = molecular target: Transcription factor Sp1 (Homo sapiens) (UniProt P08047); assay: ATG_Sp1_CIS: Attagene CIS-FACTORIAL HepG2 Assay for human Specificity Protein 1 (Sp1) (AID 2282961); settings: HepG2 Sp1 cis-reporter transcription, actives raise or lower the signal
Summary of the method: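 Transient MRTU-transfected HepG2, 24 h compound exposure. Total RNA → oligo(dT) RT → PCR of reporter → 6-FAM primer extension → HpaI digest → CE. Endpoint fitted both directions vs DMSO.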

[6] = ATG_SREBP_CIS: Attagene CIS-FACTORIAL HepG2 Assay for human Sterol Regulatory Element Binding (SREBP) (AID 2282962); settings: HepG2 Attagene cis-factorial SREBP reporter, mRNA; actives raise or lower the signal
Summary of the method: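 In this cis-format assay, HepG2 liver cells express reporters controlled by promoter elements responsive to native transcription factors. Exposure lasts 24 h; reporter mRNA fluorescence from capillary electrophoresis gives the signal, fitted bidirectionally against DMSO.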

[7] = molecular target: Signal transducer and activator of transcription 3 (Homo sapiens) (UniProt P40763); assay: ATG_STAT3_CIS: Attagene CIS-FACTORIAL HepG2 Assay for human Signal Transducer and Activator of Transcription 3 (STAT3) (AID 2282963); settings: HepG2, Attagene cis-factorial STAT3 reporter transcription; actives raise or lower the signal
Summary of the method: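 Readout: fluorescent reporter mRNA fragments resolved by capillary electrophoresis. Setup: HepG2 transfected with MRTUs reporting endogenous transcription-factor activity, dosed 24 h. Gain or loss of signal fitted bidirectionally against DMSO control.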

[8] = ATG_TA_CIS: Attagene CIS-FACTORIAL HepG2 Assay for human TA Basal Promoter (AID 2282964); settings: HepG2 Attagene CIS-factorial TA basal promoter reporter; actives raise or lower the signal
Summary of the method: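 Multiplexed mRNA reporter assay, HepG2, 24 h. Reporter cDNA amplified, 6-FAM primer-extended, HpaI-cut, CE-sized; DMSO = negative control and baseline.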

[9] = ATG_TCF_b_cat_CIS: Attagene CIS-FACTORIAL HepG2 Assay for human T-Cell-Factor with beta-catenin (TCF/b-cat) (AID 2282965); settings: HepG2 TCF/beta-catenin cis-reporter transcription, actives raise or lower the signal
Summary of the method: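 Cells of the HepG2 line carry transiently transfected reporter units whose promoters respond to endogenous factors. Twenty-four hours post-dosing, reporter mRNA induction is measured by fluorescent RT-PCR and capillary electrophoresis, with DMSO as baseline.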

Measured: AC50

Chain of Signal transducer and activator of transcription 3 (Homo sapiens) (P40763 whole entry, looked up, the tested form may be a part): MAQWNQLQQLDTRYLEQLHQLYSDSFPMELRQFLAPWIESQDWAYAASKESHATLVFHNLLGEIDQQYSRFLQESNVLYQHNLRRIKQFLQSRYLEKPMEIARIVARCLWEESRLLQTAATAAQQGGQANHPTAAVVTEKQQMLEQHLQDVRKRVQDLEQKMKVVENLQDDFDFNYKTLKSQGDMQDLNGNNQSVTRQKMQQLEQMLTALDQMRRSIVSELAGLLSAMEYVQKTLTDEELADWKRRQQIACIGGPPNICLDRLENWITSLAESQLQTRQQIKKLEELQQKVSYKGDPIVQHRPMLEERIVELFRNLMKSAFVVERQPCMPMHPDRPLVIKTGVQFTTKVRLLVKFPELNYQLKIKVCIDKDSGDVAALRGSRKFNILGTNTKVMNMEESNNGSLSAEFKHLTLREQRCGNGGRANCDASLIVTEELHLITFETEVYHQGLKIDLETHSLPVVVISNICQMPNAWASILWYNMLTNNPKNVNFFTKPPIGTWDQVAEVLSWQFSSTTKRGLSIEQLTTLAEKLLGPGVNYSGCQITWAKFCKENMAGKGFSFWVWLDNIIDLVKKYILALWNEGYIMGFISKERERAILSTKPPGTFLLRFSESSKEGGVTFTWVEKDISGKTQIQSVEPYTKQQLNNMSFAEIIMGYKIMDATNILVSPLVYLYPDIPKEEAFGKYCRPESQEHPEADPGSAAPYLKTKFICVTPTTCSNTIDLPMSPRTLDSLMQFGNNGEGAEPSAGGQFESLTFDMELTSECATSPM
Chain of Transcription factor Sp1 (Homo sapiens) (P08047 whole entry, looked up): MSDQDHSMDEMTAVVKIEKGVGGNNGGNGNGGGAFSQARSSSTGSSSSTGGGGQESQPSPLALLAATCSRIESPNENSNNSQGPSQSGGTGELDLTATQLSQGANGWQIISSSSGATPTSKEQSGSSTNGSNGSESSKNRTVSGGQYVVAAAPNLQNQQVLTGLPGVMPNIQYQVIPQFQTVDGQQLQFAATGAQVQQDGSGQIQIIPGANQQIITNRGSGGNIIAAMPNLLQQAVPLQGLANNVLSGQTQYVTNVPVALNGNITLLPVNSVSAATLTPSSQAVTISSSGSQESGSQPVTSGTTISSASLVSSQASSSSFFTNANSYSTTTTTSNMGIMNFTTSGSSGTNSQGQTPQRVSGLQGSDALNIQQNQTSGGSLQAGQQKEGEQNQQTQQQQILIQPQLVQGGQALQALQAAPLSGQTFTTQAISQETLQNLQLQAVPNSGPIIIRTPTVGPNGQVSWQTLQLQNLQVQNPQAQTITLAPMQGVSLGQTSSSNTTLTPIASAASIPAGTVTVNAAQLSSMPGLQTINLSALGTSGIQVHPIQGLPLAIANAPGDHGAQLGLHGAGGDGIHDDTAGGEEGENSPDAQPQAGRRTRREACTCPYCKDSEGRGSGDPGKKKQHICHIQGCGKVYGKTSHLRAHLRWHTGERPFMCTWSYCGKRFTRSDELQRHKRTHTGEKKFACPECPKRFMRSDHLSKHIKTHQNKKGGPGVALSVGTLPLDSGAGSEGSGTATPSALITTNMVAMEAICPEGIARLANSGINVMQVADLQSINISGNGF

O=C(c1ccc(O)cc1)c1ccc(O)cc1O
inactive: [3] | [4] | [5] | [7] | [8] | [9]
active: [1] 35.8 µM | [2] 100 µM | [6] 100 µM

c1cc(N(CC2CO2)CC2CO2)ccc1OCC1CO1 (stereo unspecified)
inactive: [1] | [7]
active: [3] 80.6 µM | [4] 58.5 µM | [5] 56.9 µM | [6] 68.3 µM | [9] 12.6 µM

OC1CCCC1
inactive: [3] | [4] | [5] | [6] | [7] | [8] | [9]
active: [1] 48.8 µM

Nc1ccc2cc3ccccc3cc2c1
active: [1] 13.2 µM
inactive: [2] | [3] | [7] | [8] | [9]

COc1cc(C)ccc1C(C)C
inactive: [1] | [2] | [3] | [4] | [5] | [7] | [8] | [9]

CC(=O)OCC(=O)[C@@]12N=C(C)O[C@@H]1C[C@H]1[C@@H]3CCC4=CC(=O)C=C[C@]4(C)[C@H]3[C@@H](O)C[C@@]12C
inactive: [2] | [3] | [4] | [5] | [6] | [7] | [8] | [9]
active: [1] 17.6 µM

CC=CC(=O)N(CC)c1ccccc1C
inactive: [3] | [4] | [5] | [6] | [7] | [9]
active: [1] 11.1 µM

Cc1c(C)c([N+](=O)[O-])c(C(C)(C)C)c([N+](=O)[O-])c1C
inactive: [3] | [4] | [5] | [6] | [7] | [8] | [9]
active: [1] 1.93 µM

Nc1cccc(C(F)(F)F)c1
inactive: [1] | [2] | [3] | [4] | [5] | [6] | [7] | [8] | [9]

CCCCCCCCCCCCCOP(=O)(O)O
active: [1] 7.54 µM
inactive: [2] | [3] | [5] | [6] | [7] | [8] | [9]

OC1CCCCCCCCCCC1
active: [1] 4.47 µM
inactive: [2] | [3] | [4] | [5] | [6] | [7] | [8] | [9]

OCCNCc1ccccc1
inactive: [1] | [2] | [3] | [4] | [5] | [6] | [7] | [9]

CCCCCCOC(=O)C(C)CC (stereo unspecified)
inactive: [1] | [2] | [3] | [4] | [5] | [6] | [7] | [8] | [9]

CN1C(=O)N(C)C(O)C1O (stereo unspecified)
inactive: [1] | [2] | [3] | [4] | [5] | [7] | [8] | [9]

O=C1c2ccccc2C(=O)C1c1nc2ccccc2c(Br)c1O
active: [1] 5.42 µM
inactive: [2] | [3] | [4] | [6] | [7] | [8] | [9]

Cc1cc(=O)n(-c2ccccc2)n1C
inactive: [1] | [3] | [4] | [5] | [6] | [7] | [8] | [9]

O=C(O)c1ccccc1Nc1cccc(C(F)(F)F)c1
inactive: [4] | [5] | [7] | [9]
active: [1] 5.5 µM | [2] 33 µM | [3] 100 µM | [6] 26.5 µM | [8] 100 µM

COC(F)(F)C(F)(C(F)(F)F)C(F)(F)F
inactive: [1] | [2] | [3] | [4] | [5] | [6] | [7] | [8] | [9]

C=COCCCC
inactive: [1] | [2] | [3] | [4] | [5] | [6] | [7] | [8] | [9]
